Assay results published in PubChem BioAssay (NCI).
Compounds without any hit were thinned out: in the full panel of roughly 83,000, 20% have a hit.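 For each line, cells grew in 96-well plates with the test compound present at a single concentration for 48 hours.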 Calls of active or inactive are those of the source. Rule for the calls: active = growth percent below 10; inactive = the rest.

Legend:
Test in all cases: NCI-60 one-dose screen, 48 h (100 = growth as untreated, 0 = no growth, -100 = all killed)
Details in all cases: 10 µM unless noted
SR leukemia = tested on: SR leukemia
RPMI-8226 leukemia = tested on: RPMI-8226 leukemia
OVCAR-8 ovarian = tested on: OVCAR-8 ovarian
OVCAR-5 ovarian = tested on: OVCAR-5 ovarian
OVCAR-4 ovarian = tested on: OVCAR-4 ovarian
SK-OV-3 ovarian = tested on: SK-OV-3 ovarian
IGROV1 ovarian = tested on: IGROV1 ovarian
OVCAR-3 ovarian = tested on: OVCAR-3 ovarian
HS 578T breast = tested on: HS 578T breast
NCI/ADR-RES ovarian = tested on: NCI/ADR-RES ovarian
T-47D breast = tested on: T-47D breast
BT-549 breast = tested on: BT-549 breast
MDA-MB-435 melanoma = tested on: MDA-MB-435 melanoma
SW-620 colon = tested on: SW-620 colon
MCF7 breast = tested on: MCF7 breast
HCT-116 colon = tested on: HCT-116 colon
HCC-2998 colon = tested on: HCC-2998 colon
KM12 colon = tested on: KM12 colon

Measured: growth

O=c1cc(-c2ccccc2)nc(SCc2nc3cc(Cl)c(Cl)cc3[nH]2)[nH]1
inactive: RPMI-8226 leukemia 114% | OVCAR-8 ovarian 104% | OVCAR-5 ovarian 95.2% | OVCAR-4 ovarian 101% | SK-OV-3 ovarian 92.4% | IGROV1 ovarian 101% | OVCAR-3 ovarian 106% | HS 578T breast 105% | NCI/ADR-RES ovarian 97% | T-47D breast 79% | BT-549 breast 108% | MDA-MB-435 melanoma 105% | SW-620 colon 104% | MCF7 breast 92.5% | HCT-116 colon 97.3% | HCC-2998 colon 102% | KM12 colon 96%
active: SR leukemia 6.56%

CC1SC(c2ccccc2O)N(NC(=O)CCC(=O)c2nc3ncccc3[nH]2)C1=O (stereo unspecified)
inactive: SR leukemia 109% | RPMI-8226 leukemia 93.1% | OVCAR-8 ovarian 97% | OVCAR-5 ovarian 107% | OVCAR-4 ovarian 92.8% | SK-OV-3 ovarian 92.3% | IGROV1 ovarian 70.1% | OVCAR-3 ovarian 97% | HS 578T breast 90.2% | NCI/ADR-RES ovarian 89.6% | T-47D breast 93.6% | BT-549 breast 122% | MDA-MB-435 melanoma 102% | SW-620 colon 92.6% | MCF7 breast 98.7% | HCT-116 colon 91.2% | HCC-2998 colon 92.9% | KM12 colon 95.2%

COc1cc(-c2cc(-c3ccc(Nc4nc(Nc5ccc(Cl)cc5)nc(Nc5ccc(Cl)cc5)n4)cc3)no2)cc(OC)c1OC
inactive: SR leukemia 15.7% | OVCAR-8 ovarian 76.4% | OVCAR-5 ovarian 77.8% | OVCAR-4 ovarian 78.8% | SK-OV-3 ovarian 90.7% | IGROV1 ovarian 71% | OVCAR-3 ovarian 86% | HS 578T breast 62.9% | NCI/ADR-RES ovarian 80.4% | T-47D breast 45.9% | BT-549 breast 88.6% | MDA-MB-435 melanoma 71.5% | SW-620 colon 89.1% | MCF7 breast 49.4% | HCT-116 colon 66.2% | HCC-2998 colon 61.3% | KM12 colon 83.8%
active: RPMI-8226 leukemia 7.63%

O=C1/C(=C/c2c[nH]c(=O)[nH]c2=O)SC(=S)N1Cc1ccccc1
inactive: SR leukemia 99.5% | RPMI-8226 leukemia 101% | OVCAR-8 ovarian 100% | OVCAR-5 ovarian 99% | OVCAR-4 ovarian 105% | SK-OV-3 ovarian 103% | IGROV1 ovarian 102% | OVCAR-3 ovarian 108% | HS 578T breast 89% | NCI/ADR-RES ovarian 106% | T-47D breast 108% | BT-549 breast 107% | MDA-MB-435 melanoma 100% | SW-620 colon 98.7% | MCF7 breast 89.4% | HCT-116 colon 103% | HCC-2998 colon 101% | KM12 colon 101%

Clc1ccc(Nc2ncc(Cc3cccc(Cl)c3Cl)s2)cc1
inactive: SR leukemia 102% | RPMI-8226 leukemia 89.4% | OVCAR-8 ovarian 98% | OVCAR-5 ovarian 85.8% | OVCAR-4 ovarian 94.8% | SK-OV-3 ovarian 102% | IGROV1 ovarian 93.3% | OVCAR-3 ovarian 100% | HS 578T breast 102% | NCI/ADR-RES ovarian 93.3% | T-47D breast 77.9% | BT-549 breast 129% | MDA-MB-435 melanoma 105% | SW-620 colon 101% | MCF7 breast 90.9% | HCT-116 colon 92.8% | HCC-2998 colon 101% | KM12 colon 101%

C=C(C)[C@@H]1CC[C@]2(C(=O)N3CCNCC3)CC[C@]3(C)[C@H](CC[C@@H]4[C@@](C)(CCC(=O)N5CCNCC5)[C@H](C(=C)C)CC[C@]43C)[C@@H]12
inactive: RPMI-8226 leukemia 12.1% | OVCAR-8 ovarian 47.8% | OVCAR-5 ovarian 104% | OVCAR-4 ovarian 81.9% | SK-OV-3 ovarian 101% | IGROV1 ovarian 101% | OVCAR-3 ovarian 70.7% | HS 578T breast 92.4% | NCI/ADR-RES ovarian 95.6% | T-47D breast 103% | BT-549 breast 88.5% | MDA-MB-435 melanoma 74% | MCF7 breast 26.4% | HCC-2998 colon 81% | KM12 colon 51.2%
active: SR leukemia -15.2% | SW-620 colon -14.4% | HCT-116 colon -56.1%

O=C(Cn1nc(-c2cccc3ccccc23)ccc1=O)NCc1cccc(Cl)c1
inactive: SR leukemia 22.2% [50 µM] | RPMI-8226 leukemia 23.7% [50 µM] | OVCAR-8 ovarian 39.5% [50 µM] | OVCAR-5 ovarian 67.8% [50 µM] | OVCAR-4 ovarian 41.4% [50 µM] | SK-OV-3 ovarian 61.5% [50 µM] | IGROV1 ovarian 47.2% [50 µM] | OVCAR-3 ovarian 38.6% [50 µM] | HS 578T breast 61.6% [50 µM] | NCI/ADR-RES ovarian 27.1% [50 µM] | BT-549 breast 44.3% [50 µM] | MDA-MB-435 melanoma 45.5% [50 µM] | SW-620 colon 55% [50 µM] | MCF7 breast 20.1% [50 µM] | HCT-116 colon 33.5% [50 µM] | HCC-2998 colon 54.6% [50 µM] | KM12 colon 41.7% [50 µM]
active: T-47D breast 9.17% [50 µM]

N=C(N)c1ccc(-c2ccc(-c3cc(Cl)cc(Cl)c3)s2)s1
active: SR leukemia -29.4% | RPMI-8226 leukemia -26% | OVCAR-8 ovarian -34.6% | OVCAR-5 ovarian 3.07% | OVCAR-4 ovarian -58% | IGROV1 ovarian -26.7% | OVCAR-3 ovarian -76.2% | NCI/ADR-RES ovarian -21.4% | T-47D breast -50% | MDA-MB-435 melanoma -69.7% | SW-620 colon -39.8% | MCF7 breast -64.2% | HCT-116 colon -52.5% | HCC-2998 colon -59.9% | KM12 colon -58.6%
inactive: SK-OV-3 ovarian 88.7% | HS 578T breast 87.6% | BT-549 breast 87.8%

CC(C)(C)CC(C)(C)Nc1c(-c2c(O)c3ccccc3oc2=O)nc2sc3ccccc3n12
active: RPMI-8226 leukemia 8.98%
inactive: SR leukemia 30.3% | OVCAR-8 ovarian 22.2% | OVCAR-5 ovarian 66.9% | OVCAR-4 ovarian 41.9% | SK-OV-3 ovarian 30.4% | IGROV1 ovarian 29.5% | OVCAR-3 ovarian 55.2% | HS 578T breast 30.1% | NCI/ADR-RES ovarian 40.1% | T-47D breast 15.9% | BT-549 breast 51.9% | MDA-MB-435 melanoma 47.9% | SW-620 colon 21.3% | MCF7 breast 28.9% | HCT-116 colon 29.6% | HCC-2998 colon 52.6% | KM12 colon 45.1%

NS(=O)(=O)c1ccc(C(=O)NN2C(=O)c3ccccc3C2=O)cc1
inactive: SR leukemia 105% | RPMI-8226 leukemia 109% | OVCAR-8 ovarian 107% | OVCAR-5 ovarian 110% | OVCAR-4 ovarian 113% | SK-OV-3 ovarian 117% | IGROV1 ovarian 113% | OVCAR-3 ovarian 108% | HS 578T breast 102% | NCI/ADR-RES ovarian 112% | T-47D breast 98.4% | BT-549 breast 109% | MDA-MB-435 melanoma 103% | SW-620 colon 104% | MCF7 breast 96.1% | HCT-116 colon 110% | HCC-2998 colon 108% | KM12 colon 102%

Cc1cc(C(=O)CCCC(=O)c2cc(C)c(O)c(C)c2)cc(C)c1O
inactive: SR leukemia 81.9% | RPMI-8226 leukemia 94.2% | OVCAR-8 ovarian 104% | OVCAR-5 ovarian 95.8% | OVCAR-4 ovarian 93.1% | SK-OV-3 ovarian 98% | IGROV1 ovarian 95.9% | OVCAR-3 ovarian 105% | HS 578T breast 98.8% | NCI/ADR-RES ovarian 98% | T-47D breast 84.6% | BT-549 breast 112% | MDA-MB-435 melanoma 101% | SW-620 colon 98.9% | MCF7 breast 86.5% | HCT-116 colon 86.8% | HCC-2998 colon 46% | KM12 colon 102%

CN(C)CCC(=O)C1CC1
inactive: SR leukemia 97.3% | RPMI-8226 leukemia 101% | OVCAR-8 ovarian 106% | OVCAR-5 ovarian 100% | OVCAR-4 ovarian 108% | SK-OV-3 ovarian 110% | IGROV1 ovarian 92.3% | OVCAR-3 ovarian 105% | HS 578T breast 111% | NCI/ADR-RES ovarian 98.3% | T-47D breast 97.6% | BT-549 breast 99.7% | MDA-MB-435 melanoma 105% | SW-620 colon 102% | MCF7 breast 108% | HCT-116 colon 96.1% | HCC-2998 colon 103% | KM12 colon 109%
